Screening results (PubChem BioAssay)
Pf Dd2 inh: qHTS Primary assay for Inhibitors of Plasmodium falciparum Dd2 growth in vitro. hit rate 4.3% among 120,000. Potency, µM (top dose mostly 28.9 µM), actives largely listed as inhibitors. P. falciparum Dd2 growth, SYBR Green, 72 h; active = well fitted inhibition curve with a large enough effect; also: nearly all actives have a fitted effect of over 65% in size
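Infected erythrocytes (Dd2, 0.3% parasitemia, 2.5% hematocrit final) are added to compound in RPMI-1640/Albumax II medium, grown 72 h at 37C in low oxygen, then lysed with saponin/Triton-X containing SYBR Green and read by fluorescence.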
Each line names hits and unclear results; the compound was inactive in the other large screens. The sample as a whole holds a higher share of hits than the screen did.

CN(C)c1ccc(NC(=O)CCSc2nc(-c3ccco3)cc(C(F)(F)F)n2)cc1	Pf Dd2 inh 11µM
C[S+](=O)([O-])N1Cc2ccccc2CC2(CCN(CC3CCCCC3)CC2)C1	none
CC1=C[C@@H](CNC(=O)COc2ccccc2)[C@H](C(C)C)C[C@H]1CC(=O)Nc1ccccn1	none
Cc1ccc(OCCSc2nnc(-c3cccs3)o2)cc1	Pf Dd2 inh 11.2µM
COc1ccc(S(=O)(=O)NCC2Cn3cccc3C(=O)N2C)cc1 (stereo unspecified)	none
O=C(NCCc1noc(-c2ccncc2)n1)c1ccccc1	none
O=C(NCc1cccnc1)c1nc(-c2ccc(F)cc2)c2cnccn12	none
C[S+](=O)([O-])CCn1ncc2cc(OCc3cccc(-c4ccccc4O)c3)ccc21	Pf Dd2 inh 7.94µM
Cc1nn2c(c1-c1ccccc1Oc1ccccc1)N(CC1CCOCC1)CCC2	Pf Dd2 inh 7.94µM
O=C(Nc1ccc(C2(C(=O)NCc3ccc4c(c3)OCO4)CCCCC2)cc1)C1CC1	Pf Dd2 inh 13µM
CCc1nc(C)c(CC(=O)N[C@@H]2CCNC[C@H]2O)c(=O)[nH]1	none
Cc1nc(C(=O)N2CCC(c3nnc(CN4CCCC4)n3C)CC2)cs1	none
O=C(NCc1ccco1)c1ccc2c(c1)N(Cc1ccccc1)C(=O)c1ccccc1S2	none
CCCC(=O)N1CCC2(CC1)SCC(=O)N2c1ccc(Cl)cc1	none
O=C(CCC[C@H]1NC[C@@H]2CC1CN(Cc1ccccc1)C2)N1CCCC1	none
O=[S+]1([O-])NCC2(CCN(Cc3ccccc3C(F)(F)F)CC2)Nc2ccccc21	Pf Dd2 inh 13µM
Cc1cccc(Cn2nnc3c(=O)[nH]c(C4CCCN(C(=O)c5ccc(C(C)(C)C)cc5)C4)nc32)c1 (stereo unspecified)	Pf Dd2 inh 1µM
COc1ccc(CCN2CC(C(=O)NCCc3ccc(C)cc3)CC2=O)cc1OC (stereo unspecified)	none
O=C(NCCc1ccccc1)N(C1CCOCC1)C1CCN(Cc2ccccc2)CC1	Pf Dd2 inh 5.6µM
O=C(COc1ccc(F)cc1)N1CCCCC1c1nc(CCOCC2CCCC2)no1 (stereo unspecified)	none
O=C(NCc1ccco1)c1ccc(-c2ccc(N3CCCCCC3)nc2)cc1	none
CC(C)C(=O)N1CCC2(CC1)CC(N1CCCC1)CCO2 (stereo unspecified)	none
CC1(C)[C@H](Cc2cc(CN3CCN(c4ccccc4)CC3)on2)C[C@@H]1NC(=O)NCc1ccccc1	none
O=C(NC1CC1)c1ccc(Cn2c(SCc3ccc(F)cc3)nc3cccnc32)cc1	none
N#Cc1ccccc1CN1CCc2nc(N3CCOCC3)[nH]c(=O)c2CC1	none
Cc1ccc2nc(CN(C)Cc3cc(=O)c4cc(C(N)=O)ccc4[nH]3)[nH]c2c1	none
COc1cc(NC(=O)Cn2ccn3nc(-c4ccc(F)cc4)c(CO)c3c2=O)cc(OC)c1	none
CCN(CCNC(=O)C1CCN(c2cn[nH]c(=O)c2)C1)Cc1ccccc1 (stereo unspecified)	none
c1coc(-c2nnc([C@H]3CCN(C4CCOCC4)C3)o2)c1	none
COc1ccc(CN[C@H]2C[C@@H](Cc3cc(CCO)on3)C2(C)C)cc1	none
COc1cc(F)c(C(=O)N2C[C@@H](C(=O)O)[C@H](c3ccccc3)C2)c(F)c1	none
O=C1CCN(C(=O)c2cccnc2)CCCC(C(=O)NCCC2=CCCCC2)CCN1 (stereo unspecified)	none
COc1ccc(CC(=O)Nc2ccc3ncnc(N4CCCC4)c3c2)c(Cl)c1	none
COc1ccc(NC(=O)c2cc(S(=O)(=O)N3CCCC3)ccc2OC)cc1	none
CCN1c2cc(C(=O)Nc3ccc(C)cc3)ccc2C(=O)N2CCCCCC21 (stereo unspecified)	none
O=C1Nc2ccccc2CC12CCN(Cc1ccccc1)CC2	Pf Dd2 inh 3.5µM
COc1ccccc1NC(=O)CN1CCN(CC(=O)Nc2ccc(F)c(F)c2)CC1	none
O=C(NCC1CC1)c1ccc2c(c1)C1(CCN(CC3CC3)C1)CN2Cc1ccccc1 (stereo unspecified)	none
COC(=O)c1cc2sccc2n1Cc1ccccc1	none
Clc1ccc(CNC[C@H]2Cn3c(-c4ccccc4)cnc3CO2)cc1	none
CC(C)N1CC[C@H](c2nc3ccc(C#N)cc3[nH]2)C1	none
CC(=O)N1CCCC1c1nc2ccccc2n1Cc1ccc(F)cc1 (stereo unspecified)	none
